From PubChem BioAssay
nsP2pro inh – inhibitors of chikungunya virus nsP2 protease; actives 1.1% (n = 31,000); FRET peptide cleavage, nsP2pro, fluorescence 1 h; Potency, µM (doses to about 24.9 µM), for inactives: top-dose activity change, negative = inhibition, actives largely listed as inhibitors; Q8JUX6; further: nearly all actives have a fitted effect of over 60% in size
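FRET cleavage of 2.5 uM peptide 2 by 150 nM CHIKV protease domain at pH 8.0 (Tris, Tween 20). Compounds at 7 concentrations (up to 25 uM) preincubated 15 min. Fluorescence read after 1 h at room temperature.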
nsP2 cell sec – cell-based CHIKV nsP2 protease inhibition, secondary | shares compounds with nsP2pro inh | cell-based CHIKV nsP2 protease reporter assay | Potency, µM (top dose mostly 51.1 µM), for inactives: top-dose activity change, negative = inhibition, actives largely listed as inhibitors | actives 10% (n = 450); further: nearly all actives have a fitted effect of over 70% in size
NSP2 full ctr – inhibits full-length CHIKV NSP2 enzyme. Full-length CHIKV NSP2 protease enzymatic counterscreen. shares compounds with nsP2pro inh. actives 39% (n = 410). Potency, µM (top dose mostly 50.7 µM), inactives show top-dose activity change, negative = inhibition, actives largely listed as inhibitors; further: nearly all actives have a fitted effect of over 65% in size
Furin counterscr – inhibits human furin in a CHIKV nsP2 protease selectivity counterscreen; actives 6% (n = 410); AID 1964102; shares compounds with nsP2pro inh; Recombinant human furin enzymatic counterscreen, fluorogenic substrate; Potency, µM (titrated, usually from 50.6 µM), for inactives: top-dose activity change, negative = inhibition, usual class: inhibitors
NS23 peptide cs – selectivity test for CHIKV nsP2 protease inhibitors: endogenous NS2/3 peptide | AID 1964103 | actives 34% (n = 410) | Potency, µM (series often up to 51 µM), for inactives: at the top dose activity change, negative = inhibition, hits mostly inhibitors | Purified CHIKV nsP2 protease, endogenous NS2/3 peptide cleavage | shares compounds with nsP2pro inh; further: nearly all actives have a fitted effect of over 55% in size
Papain counter – inhibits papain in a CHIKV nsP2 protease selectivity counterscreen. purified papain protease activity, enzymatic inhibition. actives 5% (n = 410). shares compounds with nsP2pro inh. AID 1964104. Potency, µM (doses to about 51 µM), for inactives: at the top dose activity change, negative = inhibition, most hits filed as inhibitors
Target sequence (P00784 whole entry, looked up): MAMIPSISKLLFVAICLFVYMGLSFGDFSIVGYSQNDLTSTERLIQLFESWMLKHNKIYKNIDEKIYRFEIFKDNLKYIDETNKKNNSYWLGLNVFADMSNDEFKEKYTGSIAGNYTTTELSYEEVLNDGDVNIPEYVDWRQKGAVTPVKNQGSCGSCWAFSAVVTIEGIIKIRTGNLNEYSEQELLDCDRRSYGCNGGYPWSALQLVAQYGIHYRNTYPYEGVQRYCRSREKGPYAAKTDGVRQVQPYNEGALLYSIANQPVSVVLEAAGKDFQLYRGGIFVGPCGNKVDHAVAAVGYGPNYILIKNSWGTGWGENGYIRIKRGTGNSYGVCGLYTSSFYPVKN
nsP2pro confirm – CHIKV nsP2 protease inhibition, confirmatory qHTS. Potency, µM (series often up to 25.5 µM), for inactives: at the top dose activity change, negative = inhibition, usual class: inhibitors. shares compounds with nsP2pro inh. actives 43% (n = 410). CHIKV nsP2 protease enzymatic activity, qHTS; further: nearly all actives have a fitted effect of over 75% in size
HCV NS3 4A cs – selectivity counter-screen for CHIKV nsP2 protease inhibitors: HCV NS3/4A; shares compounds with nsP2pro inh; HCV NS3/4A protease biochemical counterscreen; Potency, µM (top dose mostly 50.9 µM), usual class: inhibitors; actives 20% (n = 410); further: nearly all actives have a fitted effect of over 55% in size
An asterisk follows results filed as active; i = inactive; ? = inconclusive; [ ] = another dose, or the depositor's remark. This excerpt belongs to a sample that is enriched for hits. The call rests on the fitted dose curve. On the % scale 0 is the no-effect control and ±100 the full control effect; potency means the concentration at half of the fitted maximal effect.

SMILES | nsP2pro inh | others
C[C@@H]1CC[C@]2(C(=O)O)CC[C@]3(C)C(=CCC4[C@@]5(C)CC[C@H](O)C(C)(C)C5C(O)C[C@]43C)[C@@H]2[C@]1(C)O (stereo partly drawn) | 90%[10 µM]
CCOC(=O)CSc1nc2c(sc3ccccc32)c(=O)n1Cc1ccc(C)cc1 | -14%
CC1(C)OC(=O)CC(O)C2(C)C1CC(=O)C1(C)C2C(O)CC2(C)C(c3ccoc3)OC(=O)C3OC321 (stereo not drawn) | ? | nsP2 cell sec=10%[17.6 µM];NSP2 full ctr=-19%[17.3 µM];Furin counterscr=-5%[17.3 µM];NS23 peptide cs=-10%[17.2 µM];Papain counter=-6%[17.2 µM];nsP2pro confirm=-16%[8.62 µM];HCV NS3 4A cs=i
CCCS(=O)(=O)Nc1ccc(=O)n2c1[C@@H]1C[C@@H](CN(C(=O)Nc3ccc(OC)cc3)C1)C2 | ? | nsP2 cell sec=3%;NSP2 full ctr=?;Furin counterscr=-9%;NS23 peptide cs=?;Papain counter=-2%;nsP2pro confirm=?;HCV NS3 4A cs=?
COc1ccccc1OCC(=O)NCc1nc(-c2ccc(Cl)cc2)no1 | -14%
COc1ccc(COC(=O)C2=C(C)NC(=O)CC2c2cccc(Cl)c2Cl)cc1 (stereo not drawn) | -11%
COc1cccc(-c2ccc(CN3CCCC(NC(=O)c4ccc(Cl)cc4)C3)cc2)c1 (stereo not drawn) | 1%
Cc1c(C(=O)Nc2ccccc2Cl)oc2ccc(S(=O)(=O)N3CCCCCC3)cc12 | -19%
Cc1ccc(CNc2ccc3cc(S(=O)(=O)N4CCCCC4)ccc3n2)cc1 | -17%
Cc1ccc(C(=O)Nc2ccc(NC(=O)c3cccs3)cc2)cc1C | -1%
CCCCS(=O)c1sc2nc(-c3cccs3)cc(-c3ccccc3)c2c1N (stereo not drawn) | 7µM* | nsP2 cell sec=19%;NSP2 full ctr=-24%;Furin counterscr=-18%;NS23 peptide cs=-23%;Papain counter=?;nsP2pro confirm=14µM*;HCV NS3 4A cs=i
Cc1c(CNC(C)CCc2ccccc2)c(C(=O)O)c(C)n1Cc1ccc(F)cc1 (stereo not drawn) | -12%
CN1CC(=O)N(C2CCCNCC2)Cc2c1ncnc2N1CCCC1CO (stereo not drawn) | -29%
c1ccc(COc2ccc(CN3CCN(C4CCNC4)CC3)cc2)cc1 (stereo not drawn) | -5%
COc1ccc(N2CCN(C(c3ccccc3)c3nnc(-c4ccccc4Cl)o3)CC2)cc1 (stereo not drawn) | ? | nsP2 cell sec=?
COc1ccccc1N1CCN(C(c2ccccc2)c2nnc(-c3ccccc3Cl)o2)CC1 (stereo not drawn) | -10%
COC(=O)c1ccccc1NC(=O)c1cc2nc(-c3ccccc3)cc(-c3ccccc3)n2n1 | -19%
COc1ccccc1NC(=O)c1c(NCc2ccc(OC)c(OC)c2OC)sc2c1CCC2 | -23%
COc1ccc2c(Sc3ccccc3)c(C(=O)NCCc3ccc(Cl)cc3)[nH]c2c1 | -19%
Cc1ccc(CNC(=O)c2c[nH]c3ccc(S(=O)(=O)N4CCOCC4)cc3c2=O)cc1 | -20%
Fc1ccccc1N1CCN(c2nc(-c3cccs3)nc3ccccc23)CC1 | 0%
O=C(Nc1n[nH]c(Cc2ccccc2)n1)N1CCN(C(=O)c2ccco2)CC1 | i
CCc1ccc(NCc2cc3cc4c(cc3n(CC(=O)Nc3ccc(Cl)cc3)c2=O)OCO4)cc1 | ? | nsP2 cell sec=-1%
O=C1COCC2(CN(c3ccc(C(F)(F)F)cn3)C2)CN1c1ccc(F)cc1 | -11%[39.2 µM]
CCCS(=O)(=O)N1CCCCC1c1nc(-c2cnccn2)n[nH]1 (stereo not drawn) | 3%
SMILES | nsP2pro inh | others
O=C(CCn1ccc2cc(S(=O)(=O)N3CCCC3)ccc21)NCc1ccccc1Cl | -16%
CC(C)n1nc(-c2ccc(NC(=O)Nc3cccc(C(F)(F)F)c3)cc2)c2c(N)ncnc21 | -4%
COc1ccccc1C(=O)NCC1(N2CCN(C)CC2)CCCCC1 | -22%
Cc1ccc(S(=O)(=O)/C=C/C#N)cc1 | 0.88µM* | nsP2 cell sec=?;NSP2 full ctr=0.92µM*;Furin counterscr=5%;NS23 peptide cs=4.6µM*;Papain counter=-5%;nsP2pro confirm=0.28µM*;HCV NS3 4A cs=i
Cc1ccc(-c2ccc(=O)n(CC(=O)NCCc3ccccc3)c2)cc1 | -9%
Cn1c(=O)cc(SCC(=O)N2CCN(c3ccccc3F)CC2)c2ccccc21 | -19%
COc1cc2c(cc1OC)-c1[nH]nc(Nc3cccc(F)c3)c1C2 | 63%
COc1cccc(C(=O)CCN[C@@H](C)[C@H](O)c2ccccc2)c1 | 1.6µM* | nsP2 cell sec=54%;NSP2 full ctr=5.8µM*;Furin counterscr=-4%;NS23 peptide cs=10µM*;Papain counter=-3%;nsP2pro confirm=1.3µM*;HCV NS3 4A cs=i
O=C(Nc1ccc(N2CCN(c3ccc(F)cc3)CC2)c(C(=O)O)c1)c1cccs1 | ? | nsP2 cell sec=36%;NSP2 full ctr=5.2µM*;Furin counterscr=-17%;NS23 peptide cs=13µM*;Papain counter=-3%;nsP2pro confirm=8µM*;HCV NS3 4A cs=4.1µM*
NNCCc1ccccc1 | 12%
Fc1ccccc1-c1noc(N2CCCCC2)n1 | 2%
O=C(Nc1nc2ccc([N+](=O)[O-])cc2s1)C1CCCCC1 | 5%
CCOC(=O)c1noc2ncn(Cc3cccc(C#N)c3)c(=O)c12 | -13%
CCc1cc(C(=O)N2CCN(c3ccccc3)CC2)no1 | -2%
CN(C)CCc1c[nH]c2ccc(CS(=O)(=O)N3CCCC3)cc12 | -12%
Cc1ccc(-n2c(=O)c3c(C)c(C(=O)N(C)C)sc3n(Cc3ccccc3C)c2=O)cc1C | -15%
C[C@H]1[C@H](/C=C/c2ccc(-c3ccccc3C#N)cn2)[C@@H]2[C@@H](C)OC(=O)[C@@H]2C[C@@H]1C | -16%
CCC1=Nc2cc(C(=O)NC(C)c3ccccc3)ccc2Sc2ccc(Cl)cc21 (stereo not drawn) | -15%
CCS(=O)(=O)N1CCN(c2ccc(Nc3ncc(C(N)=O)c(NC4CC4)n3)cc2)CC1 | -11%
CN(C1CCCCC1)S(=O)(=O)C1CCS(=O)(=O)C1 (stereo not drawn) | 0%
Cc1noc(-c2ccc(N3CCCCC3C)c([N+](=O)[O-])c2)n1 (stereo not drawn) | -24%
COC(=O)C1=C(C)NC(C)=C(C(=O)OC)C1c1cccc(NC(=O)NCCCN2CCC(c3cccc(OC)c3)CC2)c1 | 10%
COc1ccc(CN2CCN(c3ncnc4sc5c(c34)CC(C)CC5)CC2)cc1F (stereo not drawn) | -13%
CCCc1nc(C)cc(N2CCC3(CC2)CNC(C(=O)O)C3)n1 (stereo not drawn) | 2%
